For 23 compounds, Potency results are on record in PubChem BioAssay (NCATS).

The structures appear in SMILES notation. Results filed as inconclusive are left out. Calls of active or inactive are those of the source. Calls come from the whole dose curve; as a rule, active = well fitted inhibition curve with a large enough effect; inconclusive = small, poorly fitted or top-dose-only effect; inactive = flat fitted curve, though single readings scatter.

Common to all, as to assay: qHTS profiling for inhibitors of Plasmodium falciparum proliferation (AID 504749); note: nearly all actives have a fitted effect of over 60% in size
Details in all cases: P. falciparum in erythrocytes, SYBR Green DNA, 72 h; series mostly up to 28.7 µM
For orientation: Quantitative high-throughput screening tests each substance at several concentrations.

Assay [1] has as its system CP203. The procedure, abridged:
(§1)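 In a 72 h erythrocytic culture (37 C, humidified, 5% CO2) at 2.5% hematocrit and 0.3% starting parasitemia, compounds were tested; SYBR Green I in detergent lysis buffer stained parasite DNA overnight.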

In assay [2] the test system is CP211. Summed up: as §1
Assay [3] deals with CP215. Summed up: as §1
Assay [4] deals with CP217. Summed up:
as §1

The subject of assay [5] is CP237. Summed up: as §1
Assay [6] has as its system CP238. The procedure, abridged: as §1
For assay [7], the system named is CP247. Summed up:
as §1

In assay [8] the test system is CP250. The procedure, abridged: as §1
Assay [9] has as its system CP252. The procedure, abridged: as §1
Assay [10] has as its system CP256. The procedure, abridged: as §1
Potency is the fitted concentration of half-maximal effect.

As to `O=C(CCl)c1ccc(Oc2ccc(C(=O)CCl)cc2)cc1`, the Potency entry in [1], in [2], in assay [3], in [4], in assay [5] and in [6] was “inactive” throughout. Further, the Potency entry in assay [7], in [8], in [9] and in assay [10] was “inactive” each time.
Take `NCC(O)c1cccc(O)c1` (centres undefined): the Potency result in assay [1], in assay [2], in assay [3], in assay [4], in assay [5] and in assay [6] was “inactive” each time. In addition, the Potency entry in assay [7], in [8], in assay [9] and in assay [10] was “inactive” each time.
As to `S=C(S)N1CCNCC1`, the Potency result in assay [1], in assay [2], in assay [3], in assay [4], in assay [5] and in [6] was “inactive” throughout. In addition, the Potency entry in assay [7], in [8], in [9] and in assay [10] was “inactive” throughout.
For `O=C1C2CC=CCC2C(=O)N1SC(Cl)(Cl)Cl` (centres undefined), the Potency result in assay [1], in [2], in assay [3], in [4], in assay [5] and in [6] was “inactive” in each case. The Potency result in assay [7], in assay [8], in assay [9] and in assay [10] was “inactive” in each case.
As to `CCCCCl`, the Potency entry in assay [1], in assay [2], in assay [3], in assay [4], in [5] and in [6] was “inactive” throughout. Besides, the Potency entry in [7], in assay [8], in [9] and in assay [10] was “inactive” each time.
Turning to `O=[N+]([O-])c1ccccc1`, the Potency result in [1], in assay [2], in [3], in [4], in assay [5] and in [6] was “inactive” each time. Further, the Potency entry in assay [7], in [8], in [9] and in [10] was “inactive” throughout.
For the compound `O=C1CCO1`, the Potency entry in [1], in assay [2], in assay [3], in assay [4], in [5] and in assay [6] was “inactive” each time. Also, the Potency entry in [7], in assay [8], in assay [9] and in assay [10] was “inactive” throughout.
Take `ClC=C(Cl)Cl`: the Potency result in assay [1], in assay [2], in [3], in assay [4], in [5] and in assay [6] was “inactive” throughout. Besides, the Potency entry in assay [7], in assay [8], in assay [9] and in assay [10] was “inactive” in each case.
With `c1ccc2sc(SNC3CCCCC3)nc2c1`, the Potency entry in assay [1], in assay [2], in assay [3], in [4], in assay [5] and in assay [6] was “inactive” in each case. The Potency result in assay [7], in [8], in assay [9] and in assay [10] was “inactive” throughout.
Consider `O=P(O)(O)C(Cl)(Cl)P(=O)(O)O`, for which the Potency entry in [1], in [2], in assay [3], in [4], in assay [5] and in assay [6] was “inactive” throughout. In addition, the Potency result in assay [7], in [8], in assay [9] and in [10] was “inactive” in each case.
On to `O=[N+]([O-])C(Br)(CO)CO`, for which the Potency result in assay [1], in [2], in [3], in [4], in [5] and in assay [6] was “inactive” throughout. The Potency entry in assay [7], in assay [8], in [9] and in assay [10] was “inactive” in each case.
Regarding `O=[N+]([O-])c1cc(I)c(O)c(I)c1`, the Potency result in [1], in assay [2], in [3], in assay [4], in assay [5] and in [6] was “inactive” in each case. The Potency result in assay [7], in [8], in assay [9] and in assay [10] was “inactive” each time.
As for `O=C1CC[C@@]2(O)C3Cc4ccc(O)c5c4C2(CCN3CC2CC2)[C@H]1O5` (some centres undefined), the Potency result in [1], in assay [2], in [3], in assay [4], in assay [5] and in assay [6] was “inactive” throughout. Besides, the Potency entry in [7], in assay [8], in assay [9] and in assay [10] was “inactive” each time.
In the case of `C[N+]1(C)C2CCC1CC(OC(=O)c1c[nH]c3ccccc13)C2` (centres undefined), the Potency entry in [1], in assay [2], in assay [3], in assay [4], in [5] and in [6] was “inactive” in each case. Moreover, the Potency result in assay [7], in [8], in [9] and in assay [10] was “inactive” throughout.
For `[N-]=[N+]=CC(=O)OCC(N)C(=O)O` (centres undefined), the Potency result in assay [1], in assay [2], in [3], in assay [4], in assay [5] and in [6] was “inactive” each time. The Potency result in assay [7], in [8], in [9] and in assay [10] was “inactive” throughout.
With `[O]=[Cr](=[O])([OH])[O][Cr](=[O])(=[O])[OH]`, the Potency result in assay [1], in assay [2], in [3], in assay [4], in assay [6] and in assay [7] was “inactive” in each case. Further, the Potency result in [8], in [9] and in [10] was “inactive” each time. Also, the Potency in assay [5] was 11.2 µM (active).
For `Clc1ccc(C2(Cn3cncn3)OCCO2)c(Cl)c1`, the Potency result in [2], in assay [3], in [4], in assay [5], in assay [6] and in assay [7] was “inactive” throughout. In addition, the Potency entry in [8], in assay [9] and in assay [10] was “inactive” in each case.
`ClCC1CO1` (centres undefined): the Potency entry in [2], in [3], in [4], in assay [5], in assay [6] and in assay [7] was “inactive” in each case. Besides, the Potency entry in assay [8], in assay [9] and in assay [10] was “inactive” throughout.
Consider `COC1=CC=C2[C@H]3Cc4ccc(OC)c5c4[C@@]2(CCN3C)[C@H]1O5`, for which the Potency entry in assay [1], in assay [2], in assay [3], in assay [4], in assay [6] and in assay [7] was “inactive” each time. Moreover, the Potency entry in [8], in assay [9] and in assay [10] was “inactive” throughout.
Take `CC(N)Cc1ccc(O)cc1` (centres undefined): the Potency entry in assay [2], in assay [3], in [4], in assay [5], in [6] and in [7] was “inactive” in each case. Moreover, the Potency entry in assay [8], in [9] and in [10] was “inactive” throughout.
Consider `Oc1cc(Cl)c(Cl)cc1Cl`, for which the Potency entry in assay [2], in assay [3], in [4], in [5], in [6] and in assay [7] was “inactive” in each case. Further, the Potency result in assay [8], in assay [9] and in assay [10] was “inactive” each time.
Consider `CCCC(C)(COC(N)=O)COC(=O)NC1CC1` (centres undefined), for which the Potency result in assay [1], in assay [2], in assay [3], in assay [4], in assay [5] and in assay [6] was “inactive” each time. Besides, the Potency result in assay [7], in assay [8], in assay [9] and in assay [10] was “inactive” each time.
Consider `CNC(=O)OCC[N+](C)(C)C`, for which the Potency result in assay [1], in [3], in assay [4], in assay [5], in assay [6] and in [7] was “inactive” each time. The Potency entry in assay [8], in [9] and in assay [10] was “inactive” throughout.
